The panel holds about 83,000 compounds, 20% with a hit somewhere; the sample as a whole holds those more often.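 Step 1: grow cells in 96-well plates. Step 2: add test compound at a single concentration. Step 3: incubate 48 h. Step 4: record percent growth.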 A number with no mark means an inactive call. The source made the active and inactive calls. The calls were made as follows: active = growth percent below 10; inactive = the rest.
What was measured:
Experiment in all cases: NCI-60 one-dose screen, 48 h (100 = growth as untreated, 0 = no growth, -100 = all killed)
Conditions in all cases: 10 µM unless noted
SK-MEL-2 melanoma = test system: SK-MEL-2 melanoma
EKVX NSCLC = test system: EKVX NSCLC
SN12C renal = test system: SN12C renal
UO-31 renal = test system: UO-31 renal
TK-10 renal = test system: TK-10 renal
ACHN renal = test system: ACHN renal
A498 renal = test system: A498 renal
CCRF-CEM leukemia = test system: CCRF-CEM leukemia
MOLT-4 leukemia = test system: MOLT-4 leukemia
SR leukemia = test system: SR leukemia
RPMI-8226 leukemia = test system: RPMI-8226 leukemia
OVCAR-8 ovarian = test system: OVCAR-8 ovarian
OVCAR-5 ovarian = test system: OVCAR-5 ovarian
OVCAR-4 ovarian = test system: OVCAR-4 ovarian
SK-OV-3 ovarian = test system: SK-OV-3 ovarian
IGROV1 ovarian = test system: IGROV1 ovarian
OVCAR-3 ovarian = test system: OVCAR-3 ovarian
HS 578T breast = test system: HS 578T breast
NCI/ADR-RES ovarian = test system: NCI/ADR-RES ovarian

| SMILES | growth (SK-MEL-2 melanoma) | growth (EKVX NSCLC) | growth (SN12C renal) | growth (UO-31 renal) | growth (TK-10 renal) | growth (ACHN renal) | growth (A498 renal) | growth (CCRF-CEM leukemia) | growth (MOLT-4 leukemia) | growth (SR leukemia) | growth (RPMI-8226 leukemia) | growth (OVCAR-8 ovarian) | growth (OVCAR-5 ovarian) | growth (OVCAR-4 ovarian) | growth (SK-OV-3 ovarian) | growth (IGROV1 ovarian) | growth (OVCAR-3 ovarian) | growth (HS 578T breast) | growth (NCI/ADR-RES ovarian) |
| --- | --- | --- | --- | --- | --- | --- | --- | --- | --- | --- | --- | --- | --- | --- | --- | --- | --- | --- | --- |
| O=C(NNc1nc2cc(F)ccc2n2c(CN3CC4CNCC4C3)ccc12)c1cnccn1 (centres undefined) | 30.9% | 25.9% | 27.5% | 19.7% | 22.4% | 17.4% | 36.9% | 12.1% | 5.6% (active) | 12.9% | 46.7% | 14.3% | 43.1% | 23.8% | 23.4% | 24.2% | 36.9% | 72.5% | 84.8% |
| N#Cc1cccc(CN2CCC3=C(C2)C(=O)N(Cc2ccc(Cl)cc2)C2=NCCN23)c1 | 39.5% | 26.8% | 23.9% | 35.5% | 52.3% | 33.2% | 15% | 33.1% | 53.2% | 32.9% | 17% | 20.2% | 38.6% | 20.4% | 27.8% | 54.4% | 23.4% | 45.5% | 13.5% |
| O=C(CSc1nc2ccccc2c(=O)n1-c1ccccc1)Nc1ccc(-c2nc3ccc([N+](=O)[O-])cc3[nH]2)cc1 | 89.5% | 93.5% | 72.4% | 76.9% | 127% | 88.2% | 77.8% | 22.1% | 20.4% | 20.9% | 67.2% | 75.5% | 86.1% | 88.6% | 106% | 57.9% | 63.6% | 77.1% | 75.3% |
| CCOc1ccccc1NC1=C(Cl)C(=O)c2nc(C)ccc2C1=O | -15.7% (active) | -2.24% (active) | -51% (active) | -93% (active) | 124% | -99.1% (active) | 78.8% | -6.33% (active) | -24.9% (active) | -12.8% (active) | -35.1% (active) | 0.93% (active) | 40.8% | -92% (active) | 85.3% | -57.5% (active) | -98.9% (active) | 1.05% (active) | -9.58% (active) |
| NS(=O)(=O)c1ccc(Nc2nc(N/N=C/c3ccccn3)nc(Nc3ccccc3)n2)cc1 | -82% (active) | 13.3% | 2.73% (active) | 17.4% | 2.56% (active) | 17.5% | -67.6% (active) | 5.99% (active) | 3.13% (active) | 12.5% | 36.6% | 3.72% (active) | 9.36% (active) | -20.3% (active) | -31.4% (active) | -30.3% (active) | -15.8% (active) | -18.8% (active) | 49% |
| O=C(NNc1nc2cc(F)c(F)cc2n2c(CN3CC4CNCC4C3)ccc12)c1cnccn1 (centres undefined) | 29.2% | 19.5% | 22.1% | 14.1% | 33.4% | 15% | 35.1% | 9.82% (active) | 7% (active) | 12% | 20.4% | 13.8% | 42.7% | 22.8% | 13.3% | 14.5% | 35.9% | 72.7% | 56.7% |
| O=C(NNc1nc2cc(F)cc(F)c2n2cccc12)c1cnccn1 | 32.6% | 8.74% (active) | 25.5% | 18.1% | 21.9% | 14.5% | 11.1% | 10.6% | 1.8% (active) | 8.81% (active) | 18.3% | 12.7% | 33.1% | 16.2% | 4.18% (active) | 15% | 30.2% | 64.4% | 3.06% (active) |
| COc1ccc(Oc2ccc(/C=N/NC(=O)CSc3nc4ccccc4c(=O)n3-c3ccc(Cl)cc3)cc2)cc1 | 97.6% | 69.4% | 52.7% | 47.7% | 96.5% | 7.83% (active) | 72.9% | 63.5% | 61.7% | 72.8% | 85.1% | 85.7% | 81.2% | 72.5% | 66.3% | 48.7% | -56.8% (active) | -4.46% (active) | 51.1% |
| O=c1[nH]c(Sc2sc3ccc(Cl)cc3c2CBr)nc(=S)[nH]1 | 7.23% (active) | 40.2% | 41.8% | 19.9% | 46.2% | 26.7% | 5.73% (active) | 18% | 17.5% | 7.03% (active) | 24.2% | 41.2% | 49.3% | 40.7% | 18.4% | 4.63% (active) | 56% | 19.3% | 65.3% |
| CN(C)CCNC(=O)c1ccc(-c2nc3ccc4[nH]ncc4c3c3c2CCC3)cc1 | -22.8% (active) | 15.3% | 7.23% (active) | 18.2% | 22.1% | 12.8% | -63.6% (active) | 3.51% (active) | 7.28% (active) | -1.05% (active) | -15.7% (active) | 9.58% (active) | 21.4% | 10.2% | 0.409% (active) | 1.06% (active) | 2.15% (active) | -25% (active) | 81.3% |
| CN(C)CCNC(=O)c1ccc(-c2nc3ccc4[nH]ncc4c3c3c2COCC3)cc1 | -69.7% (active) | 33.1% | 5.07% (active) | 82.9% | 44% | 69.4% | -60.4% (active) | 2.22% (active) | -9.13% (active) | -25.1% (active) | 44.3% | 11% | 27.5% | 2.78% (active) | 14% | 0.798% (active) | -6.74% (active) | -19.6% (active) | 92.2% |
| C=CCn1c(SCC(=O)Nc2ccc(C(=O)/C=C/c3ccc(Br)cc3)cc2)nnc1-c1c[nH]c2ccccc12 | 93.4% | 82.2% | 81.1% | 59.7% | 95.9% | 87.8% | 88.9% | 83% | 66.3% | 70.3% | 3.64% (active) | 81.2% | 99.4% | 74.7% | 91.8% | 76.4% | 86.9% | 89.9% | 101% |
| CCCCCCCn1cc2c(N[C@H](C)c3ccccc3)ncnc2n1 | 123% | 88.2% | 99.2% | 78.3% | 126% | 102% | 87.6% | 99.6% | 102% | 99.5% | 100% | 103% | 104% | 100% | 117% | 89.9% | 103% | 91.2% | 102% |
| COc1c(N2CC3CCCNC3C2)c(F)cc2c(=O)c(C(=O)N/N=C/c3ccc(Br)cc3)cn(C3CC3)c12 (centres undefined) | 100% | 90.4% | 78.8% | 60.5% | 121% | 89.2% | 74.3% | 55.3% | 54.9% | -28.1% (active) | 65.8% | 90.3% | 92.8% | 90.1% | 99.6% | 75.2% | 81.7% | 88.4% | 90.1% |
| COc1ccc2c(c1)c(CC(=O)[Se]CC#N)c(C)n2C(=O)c1ccc(Cl)cc1 | 39.3% | -2.11% (active) | 74% | -3.23% (active) | -5.49% (active) | 12% | -17.1% (active) | 8.66% (active) | 10.8% | 3.49% (active) | 20.5% | 6.34% (active) | -13.6% (active) | 27.7% | 34% | -14.3% (active) | 13.9% | 28.3% | -13.8% (active) |
| CN1CCN(Cc2ccc(NC(=O)c3cncc(C#Cc4cnc5ccc(OCC(C)(C)O)nn45)c3)cc2C(F)(F)F)CC1 | -80.4% (active) | -31.2% (active) | 2.45% (active) | -87.9% (active) | -18.5% (active) | -33.3% (active) | -84.1% (active) | 6.09% (active) | 5.42% (active) | -7.52% (active) | -27.6% (active) | 6.58% (active) | -3.05% (active) | -2.05% (active) | -13.3% (active) | -17.3% (active) | -56.5% (active) | -36.9% (active) | 33.9% |

From PubChem BioAssay (NCI)
